Measured values taken from PubChem BioAssay (NCI).
The panel holds about 83,000 compounds, 20% with a hit somewhere; the sample as a whole holds those more often.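 Values shown are percent growth following 48 h exposure of cells in 96-well plates to a single concentration of compound; below 10 was considered active.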 The source made the active and inactive calls.

How the values were obtained:
Experiment in all cases: NCI-60 one-dose screen, 48 h (100 = growth as untreated, 0 = no growth, -100 = all killed)
Details in all cases: 10 µM unless noted
[1] = tested on: T-47D breast
[2] = tested on: BT-549 breast
[3] = tested on: MDA-MB-435 melanoma
[4] = tested on: SW-620 colon
[5] = tested on: MCF7 breast
[6] = tested on: HCT-116 colon
[7] = tested on: KM12 colon
[8] = tested on: HCC-2998 colon

Measured: growth

COc1ccc(C(=O)c2cc3c(N)c(C(=O)Nc4cccc(Cl)c4C)sc3nc2C)cc1
active: [3] -6.97% | [6] 7.35%
inactive: [1] 40.9% | [2] 36.9% | [4] 23.2% | [5] 19.4% | [7] 10.6%

Cc1ccc(Nc2cc(=S)nc(N)[nH]2)cc1C
inactive: [1] 89.2% | [2] 95.9% | [3] 103% | [4] 96.7% | [5] 88.5% | [6] 90.1% | [7] 102%

c1ccc(-c2nn(-c3ccccc3)[n+](-c3cccc4ccccc34)n2)cc1
active: [3] -50.3% | [6] 7.65%
inactive: [1] 25% | [2] 13.4% | [5] 11.7% | [8] 20.8% | [7] 10.1%

O=C1Nc2c(ccc(Cl)c2Cl)/C1=C/c1ccc(O)cc1
inactive: [1] 61.2% | [2] 82.3% | [3] 101% | [4] 79.1% | [5] 54.1% | [6] 72.6% | [7] 85.9%

CCOC(=O)c1ccc(Nc2ccnc(SCC(=O)c3ccc(C#N)cc3)n2)cc1
inactive: [2] 50.1% | [3] 68.4% | [4] 89.8% | [5] 67% | [6] 71.8% | [7] 54.5%
active: [1] 9.84%

CC1(c2ccccc2)NC(=O)N(CC(=O)Nc2cccc(I)c2)C1=O (stereo not drawn)
inactive: [1] 81.5% | [3] 102% | [4] 92.2% | [5] 85.5% | [6] 97.5% | [8] 106% | [7] 90.9%

Cc1cccc(Oc2ccc(Nc3ncnc4ccc(NC(=O)CN(C)C)cc34)cc2Cl)c1
inactive: [1] 39.4% | [2] 72.9% | [3] 34.5% | [4] 12.6% | [5] 22.7% | [6] 21.4% | [7] 35.1%

CSc1nc(O)c(-c2ccccc2)c(=O)[nH]1
inactive: [1] 100% | [2] 103% | [3] 101% | [4] 98.8% | [5] 96.3% | [6] 99.4% | [7] 103%

CN(C)c1ccc(-c2c(C#N)c(N)n3nc(N)c(C#N)c3c2C#N)cc1
inactive: [1] 59.5% | [2] 69.1% | [3] 97% | [4] 112% | [5] 99.3% | [6] 99.3% | [7] 75.4%

COc1cc2nnn3c4ncccc4c(N=O)c3c2cc1OC
inactive: [1] 51.8% | [3] 90.5% | [4] 46.3% | [5] 21.4% | [6] 28.9% | [8] 106% | [7] 87%

CC1=CC2(C)/C=C(C)/C=C\CC(O)/C=C3/C=CC(=C4C(=O)OC2(CC1C)C4=O)OC3 (stereo not drawn)
inactive: [7] 10.2%
active: [1] -33.9% | [2] -17.1% | [3] -50.1% | [4] -88.5% | [5] -21.9% | [6] -100%

O=S(=O)(c1ccccc1)N1CCCc2ccccc21
inactive: [1] 96.5% | [2] 110% | [3] 110% | [4] 104% | [5] 96.8% | [6] 105% | [7] 100%

CC(=O)Nc1ccc(S(=O)(=O)NC2CCCCC2)cc1
inactive: [1] 90.9% | [2] 96.4% | [3] 105% | [4] 97.7% | [5] 96.9% | [6] 103% | [7] 104%

CCc1c(Nc2ccc(C)cc2)nc(N)[nH]c1=O
inactive: [1] 96.4% | [2] 101% | [3] 106% | [4] 109% | [5] 93.7% | [6] 98.6% | [7] 102%

COc1cc(NCC(O)CN(CC(C)C)C2CCCC2)c2ncccc2c1 (stereo not drawn)
inactive: [2] 89.5% | [3] 107% | [4] 70.5% | [5] 24.1% | [6] 68% | [8] 97.3% | [7] 87%

O=C(Nc1ccc(F)cc1)c1c(NC(=O)C(F)(F)F)sc2c1CCCCC2
active: [2] -2.41% | [3] 3.22% | [5] 3.61% | [6] 1.79% | [7] 2.08%
inactive: [4] 11.6% | [8] 10.1%

COc1cc(NCCCN(CC(C)C)CC(C)C)c2ncccc2c1
inactive: [2] 80.4% | [3] 115% | [4] 67.4% | [6] 62% | [8] 86.4% | [7] 84.7%
active: [5] -43.4%

COc1ccc(-c2c[nH]c(C(=O)O)c2-c2cc(OC)c3c(c2OC)OCO3)cc1
inactive: [2] 103% | [3] 104% | [4] 103% | [5] 103% | [6] 106% | [7] 105%

CCN(CC)S(=O)(=O)c1cccc([N+](=O)[O-])c1
inactive: [2] 79.1% | [3] 99% | [4] 100% | [5] 103% | [6] 80.7% | [8] 101% | [7] 108%

Cn1ncc2c(Nc3ccccc3Cl)nc(Cl)nc21
inactive: [1] 99.7% | [3] 113% | [4] 126% | [5] 104% | [6] 99.4% | [8] 109% | [7] 126%

CN(C)Cc1c(-c2ccccc2)[nH]c2ccccc12
inactive: [2] 75.3% | [3] 105% | [4] 99.6% | [5] 81.8% | [6] 67.9% | [8] 98.2% | [7] 96.7%

CCN1C(=O)N(CC)C2NC(SC)=NC21 (stereo not drawn)
inactive: [2] 103% | [3] 102% | [4] 97.6% | [5] 99.3% | [6] 104% | [8] 99.3% | [7] 102%

CCN(CC)CCCC(Nc1c2ccc(Cl)cc2nc2ccc(OC)cc12)c1ccc(Cl)cc1 (stereo not drawn)
active: [3] -88.2% | [4] -75.8% | [5] -73.8% | [6] -88.8% | [8] -75.4% | [7] -56.9%
inactive: [2] 43.4%

COc1cc(NCCN(CC(C)C)C2CCCC2)c2ncccc2c1
inactive: [2] 98.8% | [3] 111% | [4] 72.2% | [5] 42% | [6] 63.4% | [8] 87.5% | [7] 86.1%

COC(=O)Nc1ccc(NC(=O)OC)cc1
inactive: [2] 84.6% | [3] 101% | [4] 104% | [5] 92.1% | [6] 83.9% | [8] 106% | [7] 111%

CCCCc1ccc(Nc2nnc(SCC(=O)NC(=O)NCC)s2)cc1
inactive: [1] 128% | [3] 104% | [4] 102% | [5] 101% | [6] 93.6% | [7] 102%

COc1ccccc1/C=C1\Oc2cc(OCCCN3CCCC3)ccc2C1=O
inactive: [2] 94.8% | [3] 91.4% | [4] 73% | [5] 80% | [6] 50.9% | [8] 102% | [7] 98.3%

O=C(Nc1ccccc1)Oc1ccccc1-c1ccccc1
inactive: [2] 76.3% | [3] 99.9% | [4] 99.5% | [5] 95.5% | [6] 77.6% | [8] 107% | [7] 107%

COc1cc(CNC(=O)CCCCC[P+](c2ccccc2)(c2ccccc2)c2ccccc2)c(OC)c2c1OCO2
inactive: [2] 37.8% | [3] 39% | [4] 70.7% | [5] 67.4% | [6] 50.4% | [7] 45.6%

CCCCCCCCN1C(=O)/C(=c2\sc3n(c2=O)C2C(NN=3)N(CC)C(=O)N2CC)c2ccccc21 (stereo not drawn)
inactive: [2] 86.9% | [3] 57.3% | [4] 86.8% | [5] 85.2% | [6] 63.2% | [7] 89.9%

COc1cc(-c2cc(=O)oc3cc(O)ccc23)c(OC)c2c1OCO2
inactive: [2] 90.9% | [3] 101% | [4] 96.6% | [5] 102% | [6] 98.4% | [8] 97.3% | [7] 93.8%

COc1ccc(CNCCN2C(=O)c3ccc4c5c(ccc(c35)C2=O)C(=O)N(CCNCc2ccc(OC)cc2)C4=O)cc1
active: [1] -19% | [3] -71.4% | [4] -88% | [5] -79.2% | [6] -72.4% | [8] -92.3% | [7] -81.8%

COc1cccc2cc(-c3cc4ccccc4[nH]3)/c(=N/C(=S)Nc3ccc(C)cc3)oc12
inactive: [2] 89.6% | [3] 85.1% | [4] 78% | [5] 74% | [6] 49.3% | [8] 99.9% | [7] 70.9%

CCC(C)N(CCNc1cc(OC)cc2cccnc12)CCC(C)C (stereo not drawn)
inactive: [2] 90.8% | [3] 107% | [4] 58.4% | [5] 25.7% | [6] 64.9% | [8] 79.1% | [7] 77.6%

O=C(/C=C\c1ccc(OCCCCCC[P+](c2ccccc2)(c2ccccc2)c2ccccc2)cc1)c1ccc2c(c1)OCCO2
active: [2] -16.9% | [3] -29.8% | [4] -41.4% | [5] 5.09% | [6] -73.1% | [7] -76.4%
inactive: [8] 32.5%

Cc1ccc(-c2c(Br)c(OC(=O)CO[C@@H]3C[C@H](C)CC[C@H]3C(C)C)c(-c3ccc(C)cc3C)c(Br)c2OC(=O)CO[C@H]2C[C@@H](C)CC[C@@H]2C(C)C)c(C)c1
inactive: [2] 85.5% | [3] 104% | [4] 109% | [5] 92.1% | [6] 89.4% | [8] 108% | [7] 107%

O=C(Nc1cccc(Cl)c1)Oc1c(Br)c(Br)c(Br)c(Br)c1Br
inactive: [2] 79.5% | [3] 99.8% | [4] 102% | [5] 93.9% | [6] 80.3% | [8] 94.7% | [7] 106%

COc1cc(NCC(O)CN(CC(C)C)CC(C)C)c2nc(C)ccc2c1 (stereo not drawn)
active: [5] -11.4%
inactive: [2] 90.9% | [3] 105% | [4] 92.7% | [6] 97.3% | [8] 89.9% | [7] 75.5%

CCN(CCNc1cc(OC)cc2cccnc12)CCc1ccccc1
inactive: [2] 87.6% | [3] 104% | [4] 70.7% | [6] 59.8% | [8] 88.5% | [7] 85.6%
active: [5] 0.943%

CC(=O)OCC(=O)[C@@]1(O)CC[C@H]2[C@@H]3CC(=C(Br)Br)C4=CC(=O)CC[C@]4(C)[C@H]3C(=O)C[C@@]21C
inactive: [2] 73.5% | [3] 100% | [4] 95.3% | [5] 84.4% | [6] 68.3% | [8] 95.8% | [7] 93.6%

COc1ccc(Cl)cc1NC(=O)c1c(NC(=O)C(F)(F)C(F)(F)F)sc2c1CCCCC2
inactive: [4] 12.8% | [8] 15.9%
active: [2] -4.71% | [3] 8.76% | [5] 4.9% | [6] -0.0954% | [7] 3.84%

Cc1ccccc1C(c1ccccc1)c1ccccc1C
inactive: [2] 86.1% | [3] 105% | [4] 97.7% | [5] 98.8% | [6] 73.2% | [8] 101% | [7] 98.2%

Cc1c([N+](=O)[O-])cc(C(C)(C)C)cc1[N+](=O)[O-]
inactive: [2] 102% | [3] 107% | [4] 98.9% | [5] 92.8% | [6] 87.3% | [8] 95.2% | [7] 102%

CCCOc1nc(SCCC)nc2c1cnn2-c1ccccc1
inactive: [1] 115% | [3] 104% | [4] 103% | [5] 101% | [6] 105% | [7] 105%

CCCc1cc2c(cc1Br)OCO2
inactive: [2] 82.7% | [3] 110% | [4] 112% | [5] 95% | [6] 84.5% | [8] 103% | [7] 113%

CCNC(=O)c1[nH]cc(-c2ccc(OC)cc2)c1-c1cc(OC)cc(OC)c1
inactive: [2] 90.2% | [3] 84.3% | [4] 101% | [5] 99.5% | [6] 82.3% | [8] 102% | [7] 89.9%

O=C(O)CNC(=O)CN1C(=O)c2ccccc2C1=O
inactive: [2] 89.5% | [3] 107% | [4] 105% | [5] 96.3% | [6] 89.3% | [8] 106% | [7] 115%

CS(=O)(=O)Nc1cc(-c2ccc3ncnc(Nc4ccc5[nH]ncc5c4)c3c2)cnc1Cl
inactive: [2] 69.3% | [3] 75% | [4] 90.8% | [5] 38.5% | [6] 92.2% | [8] 92% | [7] 102%

O=c1[nH]c2c(s1)CCCC2CN1CCCCC1 (stereo not drawn)
inactive: [2] 72.6% | [3] 107% | [4] 114% | [5] 96.3% | [6] 76.8% | [8] 100% | [7] 108%

Cc1cc(C)c(C=O)c(C)c1
inactive: [2] 91.4% | [3] 103% | [4] 95% | [5] 106% | [6] 83.1% | [7] 105%

CCCCCCCCCCCCCCCCCCOc1ccccc1N
inactive: [3] 78.7% | [4] 98.7% | [5] 75.4% | [6] 44% | [8] 88.8% | [7] 39.8%
active: [2] -5.26%

COc1cc(/C=C/C(=O)c2c(C)oc3nc[nH]c(=O)c23)ccc1O
inactive: [2] 100% | [3] 102% | [4] 100% | [5] 90.2% | [6] 102% | [8] 100% | [7] 103%
